Measurements reported in PubChem BioAssay.
The source made the active and inactive calls. Unless noted, the rule behind the calls is not given here.

How the values were obtained:
[1] = HepG2 liver cancer cell viability effects, profiling panel, resazurin fluorescence, 24 h, PK04 Diversity Set (AID 1172); conditions: higher = more signal
[2] = basal S. cerevisiae growth modulation, no modifier, primary screen, OD600, strain BY4716, 24 h, basal condition (AID 1173); conditions: OD600, 24 h, higher = more signal, called active from +8 up or from −8 down
[3] = MM1S myeloma cell viability, profiling panel, resazurin fluorescence, basal, 24 h, PK04 Diversity Set (AID 1174); conditions: higher = more signal, called active from +8 up or from −8 down;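 note: MM1S multiple myeloma cell line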
[4] = molecular target: Dihydroorotate dehydrogenase (quinone), mitochondrial (Plasmodium falciparum (isolate 3D7)) (UniProt Q08210); assay: PfDHODH enzyme inhibitors, primary screen, biochemical, C-terminal His tag, absorbance 600 nm (AID 1175); conditions: DCIP absorbance 600 nm, higher = more signal, called active from +8 up or from −8 down;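 note: recombinant parasite enzyme with a five histidine tag at its C terminus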
Dihydroorotate dehydrogenase (quinone), mitochondrial (Plasmodium falciparum (isolate 3D7)), sequence (Q08210 whole entry, looked up): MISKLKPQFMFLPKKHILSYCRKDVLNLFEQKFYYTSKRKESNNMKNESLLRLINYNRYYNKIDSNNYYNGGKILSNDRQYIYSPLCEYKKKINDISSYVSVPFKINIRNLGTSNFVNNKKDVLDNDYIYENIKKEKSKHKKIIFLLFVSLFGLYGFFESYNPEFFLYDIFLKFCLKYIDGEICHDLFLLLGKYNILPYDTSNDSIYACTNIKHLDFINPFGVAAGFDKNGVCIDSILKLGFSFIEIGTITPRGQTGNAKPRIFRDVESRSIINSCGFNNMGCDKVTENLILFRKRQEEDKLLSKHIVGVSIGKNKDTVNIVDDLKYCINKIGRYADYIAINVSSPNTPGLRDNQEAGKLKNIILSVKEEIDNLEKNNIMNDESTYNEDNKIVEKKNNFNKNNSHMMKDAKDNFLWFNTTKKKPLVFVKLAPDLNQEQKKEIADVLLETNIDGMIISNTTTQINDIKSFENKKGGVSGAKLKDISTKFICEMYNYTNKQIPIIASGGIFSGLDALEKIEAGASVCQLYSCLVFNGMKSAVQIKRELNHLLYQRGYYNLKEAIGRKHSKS

[5] = P. aeruginosa biofilm formation inhibitors, primary screen, strain PAO1, LB-PBS medium, absorbance 600 nm (AID 1176); conditions: P. aeruginosa PAO1 growth/biofilm, A600, 12 h; higher = more signal
[6] = S. cerevisiae RM11-1a growth modifiers, primary screen, strain RM11-1a, OD600, basal, 24 h (AID 1177); conditions: OD600, 24 h, higher = more signal, called active from +8 up or from −8 down;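 note: cultures grown under basal conditions with no added stressor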
[7] = E. coli acrAB mutant growth effects, primary screen, E. coli filamentation inducers, strain DRC39, OD650, 24 h (AID 1178); conditions: higher = more signal, called active from +8 up or from −8 down;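 note: growth measured as culture turbidity by optical density at 650 nm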
[8] = E. coli acrAB mutant growth effects, primary screen, E. coli filamentation inducers, strain DRC39, OD650, 48 h (AID 1179);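 note: screen aims at cell division blockers that make cells filament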; conditions: E. coli DRC39 delta-acrAB growth, higher = more signal, called active from +8 up or from −8 down
[9] = RPMI8226 myeloma cell viability, profiling panel, resazurin fluorescence, basal, 24 h, PK04 Diversity Set (AID 1180); conditions: higher = more signal;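 note: RPMI8826 multiple myeloma cell line at 5000 cells per well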
[10] = molecular target: E3 ubiquitin-protein ligase XIAP (Homo sapiens) (UniProt P98170); assay: XIAP binders, primary screen, biophysical, small-molecule microarray, fluorescence 635 nm (AID 1181); conditions: small-molecule microarray binding, higher = more signal;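 note: score merges 667 nm emission and signal to noise over triplicate slides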
E3 ubiquitin-protein ligase XIAP (Homo sapiens), sequence (P98170 whole entry, looked up): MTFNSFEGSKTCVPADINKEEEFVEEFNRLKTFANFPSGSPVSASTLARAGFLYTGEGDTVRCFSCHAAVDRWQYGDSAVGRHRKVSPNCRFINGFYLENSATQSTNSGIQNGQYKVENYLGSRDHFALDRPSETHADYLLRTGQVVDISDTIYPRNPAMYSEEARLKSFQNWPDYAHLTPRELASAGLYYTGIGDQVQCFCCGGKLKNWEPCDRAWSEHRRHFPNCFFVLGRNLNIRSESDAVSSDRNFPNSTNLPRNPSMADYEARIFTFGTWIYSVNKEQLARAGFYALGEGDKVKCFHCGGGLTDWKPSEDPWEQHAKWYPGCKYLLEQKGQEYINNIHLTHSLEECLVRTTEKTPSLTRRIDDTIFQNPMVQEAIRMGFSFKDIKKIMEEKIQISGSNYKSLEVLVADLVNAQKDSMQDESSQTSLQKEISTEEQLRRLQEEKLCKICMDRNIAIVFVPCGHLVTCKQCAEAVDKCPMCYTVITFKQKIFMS

[11] = system: XIP peptide (Xip251-270) binding; assay: small-molecule binders of XIP peptide, primary screen, biochemical, small-molecule microarray, fluorescence 635/667 nm, 0.1 µg/mL protein (AID 1182); conditions: fluorescent protein binding, 635 nm, higher = more signal, called active from +8 up or from −8 down
XIP peptide (Xip251-270) = assay: small-molecule binders of XIP peptide, primary screen, biochemical, small-molecule microarray, fluorescence 635/667 nm, 0.5 µg/mL protein (AID 1183); conditions: small-molecule microarray binding, fluorescence 635 nm; higher = more signal
[12] = Plasmodium falciparum growth inhibition, primary screen, strain 3D7, DAPI fluorescence, 100 nL (AID 1184);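 note: parasites grown inside human red blood cells in medium with human serum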; conditions: P. falciparum 3D7 growth, 3 d, higher = more signal
[13] = molecular target: Homeobox protein Hox-A13 (Mus musculus) (UniProt Q62424); assay: inhibitors of HoxA13-DNA binding, primary screen, biochemical, fluorescence polarization, labeled oligonucleotide (AID 1185); conditions: 15 min, higher = more signal, called active from +8 up or from −8 down
Homeobox protein Hox-A13 (Mus musculus), sequence (Q62424 whole entry, looked up): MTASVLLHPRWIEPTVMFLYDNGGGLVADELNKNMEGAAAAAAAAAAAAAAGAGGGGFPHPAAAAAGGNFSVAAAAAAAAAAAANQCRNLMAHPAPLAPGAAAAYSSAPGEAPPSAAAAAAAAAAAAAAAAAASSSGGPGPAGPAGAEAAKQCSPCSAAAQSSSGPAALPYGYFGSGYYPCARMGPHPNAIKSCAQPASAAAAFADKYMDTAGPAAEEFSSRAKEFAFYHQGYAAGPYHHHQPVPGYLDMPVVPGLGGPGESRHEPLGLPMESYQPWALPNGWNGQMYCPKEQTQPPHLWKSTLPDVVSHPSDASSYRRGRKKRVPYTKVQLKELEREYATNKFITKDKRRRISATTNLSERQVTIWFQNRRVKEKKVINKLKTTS

[14] = inhibitors of hydroxyurea-induced Chk1 phosphorylation, primary screen, imaging, HeLa, phospho-Chk1 antibody, percent positive cells (AID 1186); conditions: hydroxyurea-induced phospho-Chk1 immunofluorescence imaging, higher = more signal
[15] = inhibitors of hydroxyurea-induced Chk1 phosphorylation, primary screen, imaging, HeLa, phospho-Chk1 nuclear intensity (AID 1187); conditions: hydroxyurea-induced phospho-Chk1 immunofluorescence imaging, higher = more signal

For `CCCC[C@@H]1C[C@H]1[C@@H](NC(=O)c1ccco1)c1ccc(-c2ccccc2)cc1`, the z-score [1] was -0.9, the z-score [2] was 1.22 (inactive) and the z-score [3] was -1.52 (inactive). The composite z-score [4] was -3.3 (inactive), the z-score [5] was 2.16 (inactive) and the z-score [6] was 0.505 (inactive). The z-score [7] was -1.05 (inactive), the z-score [8] was -1.2 (inactive) and the z-score [9] was -1.29. For the same molecule, the composite z-score [10] was 0.773, the composite z-score [11] was -0.781 (inactive) and the composite z-score (XIP peptide (Xip251-270)) was -0.321. The z-score [12] was -0.937, the z-score [13] was 0.141 (inactive) and the z-score [14] was 0.353 (inactive). For the same molecule, the z-score [15] was 0.0955 (inactive).
In the case of `CO[C@H]1O[C@H](CO)[C@@H](OC(=O)Nc2cccc(F)c2)[C@H](OC(=O)Nc2ccccc2)[C@@H]1OC(=O)Nc1ccccc1`, the z-score [1] is reported as -1.62, the z-score [2] is reported as 0.706 (inactive) and the z-score [3] is reported as -2.56 (inactive). For the same molecule, the composite z-score [4] was 0.127 (inactive), the z-score [5] was 0.758 (inactive) and the z-score [6] was 0.666 (inactive). The z-score [7] was -0.002 (inactive), the z-score [8] was -0.0057 (inactive) and the z-score [9] was -2.4. The composite z-score [10] was 0.0623, the composite z-score [11] was 1.23 (inactive) and the composite z-score (XIP peptide (Xip251-270)) was 0.82. For the same molecule, the z-score [12] was -1.26, the z-score [13] was -6.57 (inactive) and the z-score [14] was 0.108 (inactive). For the same molecule, the z-score [15] was 0.358 (inactive).
In the case of `CCC[C@@H]1C[C@@]1(CCC)[C@@H](NC(=O)c1ccccc1)c1cccc(Cl)c1`, the z-score [1] is reported as -0.141, the z-score [2] is reported as 1.74 (inactive) and the z-score [3] is reported as 0.208 (inactive). For the same molecule, the composite z-score [4] was 0.249 (inactive), the z-score [5] was -0.195 (inactive) and the z-score [6] was 2.26 (inactive). The z-score [7] was -0.557 (inactive), the z-score [8] was -0.514 (inactive) and the z-score [9] was 1.09. For the same molecule, the composite z-score [10] was -0.0326, the composite z-score [11] was 0.11 (inactive) and the composite z-score (XIP peptide (Xip251-270)) was -0.211. For the same molecule, the z-score [12] was -0.348, the z-score [13] was 2.13 (inactive) and the z-score [14] was -0.769 (inactive). For the same molecule, the z-score [15] was -0.608 (inactive).
For `COC(=O)C(CC#Cc1ccc2c(c1)[C@]1(C(=O)N2)[C@H](C(=O)Nc2nc3ccccc3s2)[C@H]2C(=O)O[C@H](c3ccccc3)[C@H](c3ccccc3)N2[C@@H]1c1ccccc1OCCO)C(=O)OC`, the z-score [1] was 0.522, the z-score [2] was 0.839 (inactive) and the z-score [3] was -0.334 (inactive). The composite z-score [4] was -4.92 (inactive), the z-score [5] was 2.47 (inactive) and the z-score [6] was 2.1 (inactive). For the same molecule, the z-score [7] was -0.0715 (inactive), the z-score [8] was 0.037 (inactive) and the z-score [9] was -1.1. For the same molecule, the composite z-score [10] was 0.472, the composite z-score [11] was 1.5 (inactive) and the composite z-score (XIP peptide (Xip251-270)) was 0.815. The z-score [12] was -2.02, the z-score [13] was 2.38 (inactive) and the z-score [14] was 0.0018 (inactive). The z-score [15] was 0.304 (inactive).
For `C=CCC(OC(C)=O)[C@@H]1[C@@H](N(Cc2cc3ccccc3o2)C(=O)c2cccc3ccccc23)c2cc(OCCCO)ccc2N1C(=O)c1ccc(-c2ccccc2)cc1` (stereo partly specified), the z-score [1] was -1.11, the z-score [2] was -0.356 (inactive) and the z-score [3] was 0.353 (inactive). The composite z-score [4] was -0.0369 (inactive), the z-score [5] was -1.27 (inactive) and the z-score [6] was -0.208 (inactive). The z-score [7] was 0.75 (inactive), the z-score [8] was -0.11 (inactive) and the z-score [9] was 0.03. The composite z-score [10] was -0.256, the composite z-score [11] was 0.277 (inactive) and the composite z-score (XIP peptide (Xip251-270)) was 0.287. For the same molecule, the z-score [12] was -3.01, the z-score [13] was -0.424 (inactive) and the z-score [14] was 0.0396 (inactive). The z-score [15] was 0.577 (inactive).
For `COCCCNC(=O)[C@@H]1c2ccccc2C(=O)N(Cc2ccccc2Cl)[C@H]1c1ccc(CO)cc1`, the z-score [1] was -0.378, the z-score [2] was -0.259 (inactive) and the z-score [3] was 0.655 (inactive). For the same molecule, the composite z-score [4] was -0.636 (inactive), the z-score [5] was 0.692 (inactive) and the z-score [6] was -1.02 (inactive). For the same molecule, the z-score [7] was 0.987 (inactive), the z-score [8] was 1.16 (inactive) and the z-score [9] was 0.871. For the same molecule, the composite z-score [10] was 0.78, the composite z-score [11] was 0.432 (inactive) and the composite z-score (XIP peptide (Xip251-270)) was 0.0699. The z-score [12] was 0.652, the z-score [13] was -2.2 (inactive) and the z-score [14] was -0.57 (inactive). For the same molecule, the z-score [15] was -0.352 (inactive).
